Only a selection was taken, and hits are over-represented in it overall.
IDE exosite inh – exo-site inhibitors of human insulin-degrading enzyme; purified IDE, FL-6b probe fluorescence polarization; hits give low values; z-score at 20 µM; 17,000 compounds, 6.3% hits; AID 1259349;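 active = z-score of -3 or lower, meaning strong loss of probe binding signal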;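 also: His-tagged human IDE residues 42-1019 made in E. coli with 30 nM FL-6b probe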
Target sequence (P14735 42-1019 limits assumed): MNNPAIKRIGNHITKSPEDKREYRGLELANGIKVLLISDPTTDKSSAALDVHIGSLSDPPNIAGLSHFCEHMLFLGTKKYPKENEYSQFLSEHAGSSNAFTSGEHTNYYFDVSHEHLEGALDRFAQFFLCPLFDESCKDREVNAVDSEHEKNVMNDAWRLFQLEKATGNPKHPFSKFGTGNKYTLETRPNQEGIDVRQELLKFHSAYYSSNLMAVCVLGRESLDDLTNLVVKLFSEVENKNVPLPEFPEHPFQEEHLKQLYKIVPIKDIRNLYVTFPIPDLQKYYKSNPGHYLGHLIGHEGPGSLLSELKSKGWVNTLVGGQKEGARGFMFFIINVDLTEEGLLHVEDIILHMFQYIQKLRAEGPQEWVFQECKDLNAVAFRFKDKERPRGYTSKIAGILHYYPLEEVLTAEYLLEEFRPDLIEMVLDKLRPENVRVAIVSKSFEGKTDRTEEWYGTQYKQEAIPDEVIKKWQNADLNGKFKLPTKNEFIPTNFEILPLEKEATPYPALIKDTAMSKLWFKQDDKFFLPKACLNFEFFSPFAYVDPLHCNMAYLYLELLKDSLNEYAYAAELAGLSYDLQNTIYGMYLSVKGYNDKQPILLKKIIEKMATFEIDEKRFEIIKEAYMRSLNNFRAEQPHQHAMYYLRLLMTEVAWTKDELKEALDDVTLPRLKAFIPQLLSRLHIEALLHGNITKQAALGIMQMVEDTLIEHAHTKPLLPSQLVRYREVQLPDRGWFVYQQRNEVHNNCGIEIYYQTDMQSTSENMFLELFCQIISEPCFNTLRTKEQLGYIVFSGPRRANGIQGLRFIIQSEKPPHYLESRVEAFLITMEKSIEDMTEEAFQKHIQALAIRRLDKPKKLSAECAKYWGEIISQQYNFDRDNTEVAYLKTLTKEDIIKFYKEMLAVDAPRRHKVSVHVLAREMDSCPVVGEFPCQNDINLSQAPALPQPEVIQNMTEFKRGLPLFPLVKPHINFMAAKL
The depositor's hits bear a star; ! = not confirmed by another sample.

O=C(C1CCC1)N1CC(=O)N2[C@H](CO)[C@@H](c3ccc(-c4cccnc4)cc3)[C@@H]2C1 was read as IDE exosite inh -1.9.
COc1cccc(S(=O)(=O)N2CCCCN3[C@H](CO)[C@H](c4ccc(C5=CCCCC5)cc4)[C@@H]3C2)c1 was read as IDE exosite inh 2.8.
Screening CCC(=O)N1CC(=O)N2[C@@H](CO)[C@@H](c3ccc(C#Cc4cccc(OC)c4)cc3)[C@@H]2C1 returned IDE exosite inh -11*.
For COCC(=O)N1CC(=O)N2[C@H](C1)[C@H](c1ccc(-c3ccccc3)cc1)[C@@H]2CO the results were IDE exosite inh 3.7.
`CC(=O)N1CC(=O)N2[C@H](CO)[C@@H](c3ccc(C#CC(C)C)cc3)[C@H]2C1` gave IDE exosite inh -0.46.
For CCCNC(=O)N1[C@H](C#N)[C@@H](c2ccccc2-c2ccc(C)cc2)[C@@H]1CO the results were IDE exosite inh 2.
For O=C(c1ccncc1)N1CC(=O)N2[C@H](C1)[C@H](c1ccc(-c3ccccc3F)cc1)[C@@H]2CO the results were IDE exosite inh -0.15.
Screening CN1CCCCN2[C@H](C1)[C@@H](c1ccc(/C=C/c3ccccc3)cc1)[C@@H]2CO returned IDE exosite inh -2.5.
Screening COc1ccc(C#Cc2ccc([C@@H]3[C@H]4CN(C(=O)c5cccnc5)CC(=O)N4[C@H]3CO)cc2)cc1 returned IDE exosite inh -0.69.
Screening CC(C)(O)C#Cc1ccc([C@@H]2[C@@H](CO)N3CCCCN(C(=O)c4cccc(F)c4)C[C@@H]23)cc1 returned IDE exosite inh 1.5.
`CN(C)CC(=O)N1CCCCN2[C@H](CO)[C@@H](c3ccc(-c4cccnc4)cc3)[C@@H]2C1` gave IDE exosite inh 1.9.
Screening COc1ccc(C#Cc2ccc([C@@H]3[C@H](CO)N4CCCCN(S(=O)(=O)c5ccccc5)C[C@@H]34)cc2)cc1 returned IDE exosite inh 1.2.
Screening O=C(c1ccc(F)cc1)N1C[C@@H]2N[C@H](C1)C2c1ccc(-c2cncnc2)cc1 (stereo not given in full) returned IDE exosite inh 3.3.
For N#C[C@H]1[C@H](c2ccccc2C2=CCCCC2)[C@@H](CO)N1S(=O)(=O)c1ccccc1 the results were IDE exosite inh 1.
Screening Cc1cccc(-c2ccc([C@H]3[C@H]4CN(C(=O)c5cccnc5)CC(=O)N4[C@H]3CO)cc2)c1 returned IDE exosite inh -2.8.
Screening O=C(CN1CCOCC1)N1CCCCN2[C@H](CO)[C@H](c3ccc(/C=C/c4ccccc4)cc3)[C@H]2C1 returned IDE exosite inh -2.9.
COc1cccc(-c2ccc([C@H]3[C@@H](CO)N4CCCCN(C(=O)NC(C)C)C[C@H]34)cc2)c1 was read as IDE exosite inh -8.1*.
O=C(CN1CCOCC1)N1CCCCN2[C@H](CO)[C@@H](c3ccc(-c4ccccc4F)cc3)[C@H]2C1 was read as IDE exosite inh 1.6.
`C/C=C/c1ccc([C@H]2[C@@H](CNC(=O)CC)N(Cc3ccccn3)[C@H]2CO)cc1` gave IDE exosite inh 4.1.
For C[C@@H]1CCCCO[C@@H](CN(C)Cc2ccncc2)[C@@H](C)CN([C@@H](C)CO)C(=O)c2cc(NC(=O)Cc3ccccc3)ccc2O1 the results were IDE exosite inh 0.82.
`COC(=O)C[C@@H]1C[C@@H]2c3cc(N)ccc3O[C@@H]2[C@H](CO)O1` gave IDE exosite inh -0.54.
`COc1ccc(CN(C)C[C@H]2OCCCC[C@@H](C)Oc3ccc(NC(=O)C4CCCCC4)cc3C(=O)N([C@@H](C)CO)C[C@@H]2C)cc1` gave IDE exosite inh 1.1.
CCS(=O)(=O)N1CCCCN2[C@H](CO)[C@@H](c3ccc(-c4ccccc4C)cc3)[C@@H]2C1 was read as IDE exosite inh -18*.
CCC(=O)N1CC(=O)N2[C@H](CO)[C@@H](c3ccc(-c4cccnc4)cc3)[C@@H]2C1 was read as IDE exosite inh -1.4.
`Cc1ccc(-c2ccc([C@H]3[C@H](CO)N4CCCCN(C(=O)c5ccncc5)C[C@@H]34)cc2)cc1` gave IDE exosite inh -0.74.
`O=C(NC1CCCCC1)N1[C@@H]2CNC[C@H]1C2c1ccc(-c2ccccc2F)cc1` (stereo not given in full) gave IDE exosite inh -0.085.
`O=C(Nc1cccc(F)c1)N1CC(=O)N2[C@H](CO)[C@H](c3ccc(-c4cccc(F)c4)cc3)[C@H]2C1` gave IDE exosite inh 0.29.
For COc1ccccc1NC(=O)N1CCCCN2[C@H](C1)[C@H](c1ccc(-c3ccc(C)cc3)cc1)[C@@H]2CO the results were IDE exosite inh 1.2.
`O=C(c1cccc(F)c1)N1CC(=O)N2[C@H](CO)[C@H](c3ccc(C#Cc4ccc(F)cc4)cc3)[C@H]2C1` gave IDE exosite inh 3.9.
O=C(c1ccncc1)N1CCCCN2[C@@H](CO)[C@@H](c3ccc(-c4ccccc4)cc3)[C@@H]2C1 was read as IDE exosite inh -0.96.
COc1ccccc1NC(=O)N1CC(=O)N2[C@H](C1)[C@H](c1ccc(C#CCC(C)C)cc1)[C@@H]2CO was read as IDE exosite inh 1.8.
For O=C(Nc1ccccc1F)N1CCCCN2[C@@H](CO)[C@@H](c3ccc(C#Cc4ccccc4)cc3)[C@@H]2C1 the results were IDE exosite inh -0.93.
For COCC#Cc1ccc([C@H]2[C@H](CO)N3CCCCN(Cc4cncnc4)C[C@@H]23)cc1 the results were IDE exosite inh 3.8.
Screening COc1ccccc1-c1ccc([C@H]2[C@H](C#N)N(C(=O)C3CC3)[C@H]2CO)cc1 returned IDE exosite inh -10*.
Screening O=C(c1cccc(F)c1)N1CCCCN2[C@H](CO)[C@H](c3ccc(C#CC4(O)CCCC4)cc3)[C@@H]2C1 returned IDE exosite inh -0.7.
Screening CN(C)C(=O)c1ccc(-c2ccc([C@H]3[C@H](CO)N4CCCCN(C(=O)C5CC5)C[C@@H]34)cc2)cc1 returned IDE exosite inh -5*.
Screening Cc1noc(C)c1S(=O)(=O)Nc1ccc2c(c1)CC(=O)N([C@@H](C)CO)C[C@H](C)[C@@H](CN(C)Cc1ccc(Oc3ccccc3)cc1)O2 returned IDE exosite inh -4.3*.
C/C=C/c1ccc([C@H]2[C@H]3CN(S(=O)(=O)c4cccc(F)c4)CC(=O)N3[C@H]2CO)cc1 was read as IDE exosite inh -2.1.
For N#C[C@H]1[C@@H](c2ccc(/C=C/c3ccccc3)cc2)[C@@H](CO)N1C(=O)Cc1ccccn1 the results were IDE exosite inh -3.7*.
`Cc1ccccc1-c1ccc([C@H]2[C@@H](CO)N3C(=O)CN(C(=O)c4ccccn4)C[C@@H]23)cc1` gave IDE exosite inh -12*.
`CN1C(=O)c2cc(NC(=O)Cc3cccs3)ccc2OC[C@@H]2O[C@H](CC(=O)NCCCN3CCOCC3)CC[C@H]21` gave IDE exosite inh 0.06.
O=C(c1ccccn1)N1CC(=O)N2[C@H](CO)[C@H](c3ccc(C#Cc4ccccc4)cc3)[C@H]2C1 was read as IDE exosite inh -14*.
CCC(=O)N1CC[C@@H]2[C@@H](CO)N(C)c3ccc(-c4ccc(C#N)cc4)cc3[C@@H]21 was read as IDE exosite inh 2.
COc1ccc(-c2ccc([C@H]3[C@H]4CN(C(=O)C5CC5)CC(=O)N4[C@H]3CO)cc2)cc1 was read as IDE exosite inh -0.25.

Source: PubChem (Broad Institute)
